The assay relates to Drosophila S2 cl14 SmoIP sensor cells. In words: normalized SmoIP GFP fluorescence (untreated unstimulated = 0%, untreated Hh-stimulated = 100%); higher = more Smo activation sensor fluorescence. The conditions noted are these: compound concentration: 2 uM, 24 h.
Setting [1] is: stimulation: Hh conditioned medium (+Hh).
Setting [2] is: stimulation: mock conditioned medium (-Hh).

Counter-ions that a name gives are not always drawn.
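Further: flow cytometry read-out as median GFP intensity of gated cells, compounds added 30 min before Hh-conditioned or mock medium, mock-treated cells serving as unstimulated baseline.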

`CC(C)c1cc(C(C)C)c(CC(=O)NS(=O)(=O)Oc2c(C(C)C)cccc2C(C)C)c(C(C)C)c1` [Avasimibe(CI-1011)]: the “normalized SmoIP GFP fluorescence” value was 111% under setting [1] and -15.8% under setting [2].
The matching figures for `CN(C)C(=O)c1cc2cnc(Nc3ccc(N4CCNCC4)cn3)nc2n1C1CCCC1`: 98.3% and -0.265%.
The corresponding values for `NS(=O)(=O)c1ccc(NC(=O)Nc2ccc(F)cc2)cc1` are 101% and -3.05%.
Turning to `Cc1ccc(Nc2nccc(N(C)c3ccc4c(C)n(C)nc4c3)n2)cc1S(N)(=O)=O` [Pazopanib-Hydrochloride], the “normalized SmoIP GFP fluorescence” value by setting is: under setting [1], 117%; under setting [2], -4.53%.
The corresponding values for `Nc1nc(N)c2nc(-c3cccc(O)c3)c(-c3cccc(O)c3)nc2n1` are 110% and -5.01%.
The matching figures for `O[C@H](CNC[C@@H](O)[C@H]1CCc2cc(F)ccc2O1)[C@@H]1CCc2cc(F)ccc2O1` [Nebivolol(Bystolic)]: 109% and 19.8%.
The matching figures for `CNC(=O)c1ccc(-c2cnc3ncc(Cc4ccc5ncccc5c4)n3n2)cc1F`: 107% and -1.34%.
In the case of `CCS(=O)(=O)N1CC(CC#N)(n2cc(-c3ncnc4[nH]ccc34)cn2)C1`, the “normalized SmoIP GFP fluorescence” value is 110% under setting [1] and -0.775% under setting [2].
The corresponding values for `CNC(=O)[C@H](Cc1ccccc1)NC(=O)[C@H](CC(C)C)[C@H](CSc1cccs1)C(=O)NO` are 94.8% and -2.48%.
The corresponding values for `NS(=O)(=O)C#Cc1ccccc1` [pifithrin-u] are 103% and -0.0369%.
The corresponding values for `C[C@@H](NCCCc1cccc(C(F)(F)F)c1)c1cccc2ccccc12` [Cinacalcet-hydrochloride] are 104% and 5.98%.
For the compound `Cc1ccc(S(=O)(=O)C=CC#N)cc1`, the “normalized SmoIP GFP fluorescence” value amounted to 121% under setting [1] and 2.86% under setting [2].
The matching figures for `CC(=O)Nc1nc(C)c(-c2ccc(Cl)c(S(=O)(=O)NCCO)c2)s1`: 130% and -1.13%.
Regarding `CC/C(=C(\c1ccccc1)c1ccc(OCCN(C)C)cc1)c1ccccc1` [Tamoxifen-Citrate(Nolvadex)], the “normalized SmoIP GFP fluorescence” value reads like this: under setting [1], 112%; under setting [2], -6.61%.
The corresponding values for `N#CCNC(=O)c1ccc(-c2ccnc(Nc3ccc(N4CCOCC4)cc3)n2)cc1` are 208% and 53.3%.
Consider `CC(C)CC(=O)Nc1n[nH]c2c1CN(C(=O)C1CCN(C)CC1)C2(C)C`, for which the “normalized SmoIP GFP fluorescence” value is 41.2% under setting [1] and 20.1% under setting [2].
The corresponding values for `CC(C)(C)NC(=O)[C@H]1CC[C@H]2[C@@H]3CC[C@H]4NC(=O)C=C[C@]4(C)[C@H]3CC[C@]12C` [Finasteride] are 77.5% and -9.32%.
With `COc1ccc(-c2ccc3c(N4CCOCC4)nc(N4C[C@@H](C)O[C@@H](C)C4)nc3n2)cc1CO`, the “normalized SmoIP GFP fluorescence” value under setting [1] was found to be 62.1% and the “normalized SmoIP GFP fluorescence” value under setting [2] was -12.5%.
The corresponding values for `Cc1cc(C)nc(NS(=O)(=O)c2ccc(NC(=S)NC(=O)COc3ccc(Br)cc3Cl)cc2)n1` are 105% and -4.81%.
With `Cn1cnc2c(F)c(Nc3ccc(Br)cc3F)c(C(=O)NOCCO)cc21`, the “normalized SmoIP GFP fluorescence” value runs as follows: under setting [1], 138%; under setting [2], 23%.
The matching figures for `OCCn1cc(-c2ccc3c(c2)CC/C3=N\O)c(-c2ccncc2)n1`: 97.5% and 0.274%.
As to `COc1ccnc2[nH]cc(C(=O)C(=O)N3CCN(C(=O)c4ccccc4)C[C@H]3C)c12`, the “normalized SmoIP GFP fluorescence” value turned out to be 142% under setting [1] and 15.4% under setting [2].
On to `CN(C)Cc1cccc(N/C(=C2\C(=O)Nc3cc(C(N)=O)ccc32)c2ccccc2)c1`, for which the “normalized SmoIP GFP fluorescence” value under setting [1] amounted to 103% and the “normalized SmoIP GFP fluorescence” value under setting [2] is -1.88%.
The matching figures for `O=C(O)CCCCC(CCSCc1ccccc1)SCc1ccccc1` (stereo not drawn): 112% and -1.63%.
The matching figures for `COc1ccc(C[C@H](NC(=O)[C@H](C)NC(=O)CN2CCOCC2)C(=O)N[C@@H](Cc2ccccc2)C(=O)[C@@]2(C)CO2)cc1`: 86.4% and 15.1%.
The corresponding values for `NCCCCCNCC12CC3CC(CC(C3)C1)C2` [iem-1754-dihydrobromide] are 102% and -2.31%.
For the compound `CCC(=O)NCC[C@@H]1CCc2ccc3c(c21)CCO3` [Ramelteon], the “normalized SmoIP GFP fluorescence” value is, setting by setting: under setting [1], 95.6%; under setting [2], -0.588%.
The corresponding values for `O=C(CCCCCCNC(=O)c1cnc(N(c2ccccc2)c2ccccc2)nc1)NO` [rocilinostat-acy-1215] are 114% and 6.2%.
The matching figures for `CC(C)N(C[C@H]1O[C@@H](n2cnc3c(N)ncnc32)[C@H](O)[C@@H]1O)[C@H]1C[C@@H](CCc2nc3cc(C(C)(C)C)ccc3[nH]2)C1`: 124% and -2.59%.
The matching figures for `Cc1cc(OCCCS(C)(=O)=O)cc(C)c1-c1cccc(COc2ccc3c(c2)OC[C@H]3CC(=O)O)c1`: 120% and -6.79%.
Turning to `Cc1nnc(C(C)C)n1C1C[C@H]2CC[C@@H](C1)N2CC[C@H](NC(=O)C1CCC(F)(F)CC1)c1ccccc1` (stereo in doubt) [Maraviroc], the “normalized SmoIP GFP fluorescence” value was 122% under setting [1] and -13.4% under setting [2].
The corresponding values for `CN1CC2c3ccccc3Oc3ccc(Cl)cc3C2C1` (stereo not drawn) [Asenapine] are 115% and 4.58%.
The corresponding values for `N[C@H]1C[C@@H]1c1ccc(-c2cccc(O)c2)cc1` are 102% and -4.81%.
The matching figures for `NC(=O)c1cccc(-c2cccc(OC(=O)NC3CCCCC3)c2)c1`: 134% and -7.15%.
`c1ccc(-c2[nH]ncc2-c2ccnc3ccccc23)nc1`: the “normalized SmoIP GFP fluorescence” value was found to be 101% under setting [1] and 0.247% under setting [2].
The corresponding values for `COc1cccc(C=NCCN=Cc2cccc(OC)c2[O-])c1[O-].[Cl-].[Mn+3]` are 114% and -2.2%.
The corresponding values for `CC(C(=O)O)c1ccc2c(c1)CC(=O)c1ccccc1S2` (stereo not drawn) [zaltoprofen] are 111% and -1.97%.
As to `COc1cc2c(N3CCN(C(=O)Nc4ccc(OC(C)C)cc4)CC3)ncnc2cc1OCCCN1CCCCC1` [Tandutinib-(MLN518)], the “normalized SmoIP GFP fluorescence” value is 99.7% under setting [1] and 1.89% under setting [2].
The matching figures for `C[C@H](Oc1cc(-c2cnn(C3CCNCC3)c2)cnc1N)c1c(Cl)ccc(F)c1Cl` [s-crizotinib]: 114% and 7.39%.
The corresponding values for `CS(=O)(=O)c1cccc(CNc2nc(Nc3ccc4c(c3)CCC(=O)N4)ncc2C(F)(F)F)c1` are 209% and 71.5%.
The matching figures for `CCc1cc2c(cc1N1CCC(N3CCOCC3)CC1)C(C)(C)c1[nH]c3cc(C#N)ccc3c1C2=O`: 148% and 8.36%.
For the compound `CC(/C=C/C(=O)NO)=C\[C@@H](C)C(=O)c1ccc(N(C)C)cc1` [Trichostatin-A], the “normalized SmoIP GFP fluorescence” value is, setting by setting: under setting [1], 276%; under setting [2], 77.5%.
The matching figures for `Cc1ccc(C(=O)Nc2ccc(CN3CCN(C)CC3)c(C(F)(F)F)c2)cc1C#Cc1cnc2cccnn12`: 128% and 11.3%.
As to `O=C(Nc1ccccc1)N1CCN(c2nc(-c3ccccc3)ns2)CC1`, the “normalized SmoIP GFP fluorescence” value reads like this: under setting [1], 104%; under setting [2], -0.889%.
As for `CC(C)(F)C[C@H](N[C@@H](c1ccc(-c2ccc(S(C)(=O)=O)cc2)cc1)C(F)(F)F)C(=O)NC1(C#N)CC1` [Odanacatib-(MK0822)], the “normalized SmoIP GFP fluorescence” value runs as follows: under setting [1], 110%; under setting [2], -4.25%.
The matching figures for `Nc1nc(N)c(N=O)c(OCC2CCCCC2)n1`: 139% and 12.5%.
The corresponding values for `O=C(O)CC[C@H]1CC[C@@](c2cc(F)ccc2F)(S(=O)(=O)c2ccc(Cl)cc2)CC1` are 114% and 2.32%.
Take `CC1C(=O)OC2C(O)C34C5CC(C(C)(C)C)C36C(OC(=O)C6O)OC4(C(=O)O5)C12O` (stereo not drawn) [Ginkgolide-B]: the “normalized SmoIP GFP fluorescence” value under setting [1] came to 85.5% and the “normalized SmoIP GFP fluorescence” value under setting [2] is 0.489%.
As for `CC(C)CCN1c2nc(Nc3cc(F)c(O)c(F)c3)ncc2N(C)C(=O)C1C` (stereo not drawn), the “normalized SmoIP GFP fluorescence” value runs as follows: under setting [1], 144%; under setting [2], 1.61%.
As to `OCc1ccc(-c2ccc(-c3ccc(CO)s3)o2)s1`, the “normalized SmoIP GFP fluorescence” value is 111% under setting [1] and -2.08% under setting [2].
The matching figures for `CC(=O)OCC(=O)NCCCOc1cccc(CN2CCCCC2)c1` [roxatidine-acetate-hcl]: 142% and -6.97%.
The corresponding values for `Clc1ccc2nsnc2c1NC1=NCCN1` [Tizanidine-hydrochloride] are 105% and -5.76%.
The corresponding values for `CC(C)NCC(O)c1ccc(O)c(O)c1` (stereo not drawn) [Isoprenaline-hydrochloride] are 141% and -14.1%.
On to `CNCc1ccc(-c2[nH]c3cc(F)cc4c3c2CCNC4=O)cc1`, for which the “normalized SmoIP GFP fluorescence” value is 115% under setting [1] and 0.489% under setting [2].
The corresponding values for `O=c1cc(-c2ccc(O)cc2)oc2cc(O)cc(O)c12` [Apigenin] are 140% and -2.19%.
The matching figures for `C#Cc1cccc(Nc2ncnc3cc4c(cc23)OCCOCCOCCO4)c1` [icotinib]: 93.3% and -1.63%.
The corresponding values for `O=C(O)CCc1ccc(NCc2cccc(Oc3ccccc3)c2)cc1` are 105% and -2.19%.
For the compound `O=C(Nc1ccc(-c2ccnc(Nc3ccc(N4CCOCC4)cc3)n2)cc1)C1CCCN1` (stereo not drawn), the “normalized SmoIP GFP fluorescence” value under setting [1] was 121% and the “normalized SmoIP GFP fluorescence” value under setting [2] came out at 2.12%.
With `Cc1cc(Cn2cnc3c2CC(C(=O)O)N(C(=O)C(c2ccccc2)c2ccccc2)C3)ccc1N(C)C` (stereo not drawn), the “normalized SmoIP GFP fluorescence” value reads like this: under setting [1], 109%; under setting [2], -4.13%.
In the case of `Cc1nc(Nc2ncc(C(=O)Nc3c(C)cccc3Cl)s2)cc(N2CCN(CCO)CC2)n1` [Dasatinib], the “normalized SmoIP GFP fluorescence” value is, setting by setting: under setting [1], 126%; under setting [2], -3.93%.
The matching figures for `O=C(Nc1cccc(Cl)c1)c1ccccn1`: 105% and -2.93%.
The corresponding values for `COc1cc2nccc(Oc3ccc(NC(=O)Nc4cc(C)on4)c(Cl)c3)c2cc1OC` are 111% and 1.89%.
The corresponding values for `CC(C)(O)CC(=O)NCCn1ccc2ncnc(Nc3ccc(Oc4cccc(C(F)(F)F)c4)c(Cl)c3)c21` are 116% and 3.66%.
With `CCc1ccc(/C=C2/SC(=S)NC2=O)cc1`, the “normalized SmoIP GFP fluorescence” value runs as follows: under setting [1], 105%; under setting [2], -1.63%.
The corresponding values for `O=C(/C=C/c1ccc(O)c(O)c1)c1ccc(O)cc1O` [butein] are 77.1% and 3.58%.
The corresponding values for `CC(COc1ccccc1)N(CCCl)Cc1ccccc1` (stereo not drawn) [Phenoxybenzamine-hydrochloride] are 148% and -12.4%.
The matching figures for `O=C(NCc1cccc(O)c1)Nc1nc(-c2ccncc2)cs1`: 107% and -2.93%.
With `O=C1c2ccccc2C(=O)c2c1ccc(O)c2O` [Alizarin], the “normalized SmoIP GFP fluorescence” value reads like this: under setting [1], 141%; under setting [2], -7.96%.
Take `O=C(CCCCCN1C(=O)c2cccc3cccc(c23)C1=O)NO` [scriptaid]: the “normalized SmoIP GFP fluorescence” value under setting [1] amounted to 163% and the “normalized SmoIP GFP fluorescence” value under setting [2] came to 10.9%.
In the case of `COc1cc(-c2ncn(/C=C\C(=O)OC(C)C)n2)cc(C(F)(F)F)c1`, the “normalized SmoIP GFP fluorescence” value is, setting by setting: under setting [1], 98.3%; under setting [2], -0.889%.
The corresponding values for `NC(=O)c1ccc(-c2nc(-c3ccccn3)c(-c3ccc4c(c3)OCO4)[nH]2)cc1` are 130% and -2.96%.
The matching figures for `Cc1ccc(NC(=O)c2cccc(N(C)C)c2)cc1NC(=O)c1ccc(O)cc1`: 120% and -14.7%.
The matching figures for `O=C(NOCC1CC1)c1ccc(F)c(F)c1Nc1ccc(I)cc1Cl`: 112% and 10.7%.
Regarding `O=C(O)CCCc1ccccc1` [sodium-phenylbutyrate], the “normalized SmoIP GFP fluorescence” value by setting is: under setting [1], 112%; under setting [2], -2.93%.
